High-throughput results deposited in PubChem by several laboratories.
A selection: hits, their analogues and other compounds. The true share with any hit is near 5.4%.
GASC-1 inh = inhibitors of human GASC-1 (JMJD2C) demethylase | Q9H3R0 | GST-JMJD2C(1-420) H3K9me3 demethylation, DELFIA europium | inhibition, % at 2.35 µM | 330,000 compounds, 0.069% hits | AID 2099;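 active = more than half of a compound's replicate wells show inhibition beyond 50%, single wells judged on their own value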;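 note: signal counts dimethyl H3K9 product captured on neutravidin plate; 0% = median of DMSO wells and 100% = 0.3 times that DMSO median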
Target sequence (Q9H3R0 1-420 limits assumed): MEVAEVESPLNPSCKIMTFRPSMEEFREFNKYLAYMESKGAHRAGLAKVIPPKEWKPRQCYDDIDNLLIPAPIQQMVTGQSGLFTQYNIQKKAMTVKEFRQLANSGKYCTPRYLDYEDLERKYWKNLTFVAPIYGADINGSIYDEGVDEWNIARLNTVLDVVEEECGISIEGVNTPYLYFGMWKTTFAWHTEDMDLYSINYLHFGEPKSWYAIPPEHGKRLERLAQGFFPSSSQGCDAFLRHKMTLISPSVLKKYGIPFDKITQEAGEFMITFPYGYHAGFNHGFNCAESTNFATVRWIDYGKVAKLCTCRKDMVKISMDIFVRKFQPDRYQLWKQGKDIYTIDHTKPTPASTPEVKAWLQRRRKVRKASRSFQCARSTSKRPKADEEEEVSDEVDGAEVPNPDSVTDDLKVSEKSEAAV
PfM18AAP inh = blocks P. falciparum M18 aspartyl aminopeptidase | recombinant PfM18AAP, H-Glu-NHMec fluorogenic cleavage | inhibition, % at 7.35 µM | 290,000 compounds, 1.2% hits | AID 1822;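 active = inhibition above the campaign mean inhibition over all tested compounds plus 3 SD, cut at about 28% in these data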;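 note: 0% = plate median of test compound wells and 100% = 2 mM ZnCl2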
SMARCA2 act = SMARCA2 function activation, primary screen; MG213 cells, MMTV-luciferase reporter, dexamethasone, overnight; activation, % at 9.1 µM; 370,000 compounds, 1% hits; in the data active = activation above about 7.8%;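 note: 0% = vehicle wells and 100% = reference activator wells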
beta cell repl = inducers of beta-cell replication in MIN6 cells; MIN6 cells proliferation, ATPlite luminescence, 48 h; cells starved in 0.2% serum; 100% = growth in 10% serum; proliferation, % at 10 µM; 330,000 compounds, 0.29% hits; AID 2380;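 active = compounds whose signal lies at least 3.5 SD above the mean of all wells on their plate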;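 note: 0% = DMSO-treated cells in low-serum medium and 100% = 10% serum control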
ALR H2O2 inh = inhibitors of human sulfhydryl oxidase ALR; 290,000 compounds, 3.8% hits; P55789; AID 485317; purified ALR, DTT oxidation, H2O2 HRP-luminol luminescence; inhibition, % (concentration not given with the values);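 active = mean replicate inhibition above about 79%, with every replicate also reaching it, limit read from the data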
Granule exo inh = blocks lytic granule exocytosis; TALL-104 LAMP-1 surface exposure, flow cytometry; cells stimulated with thapsigargin and PMA; inhibition, % at 10 µM; 360,000 compounds, 0.66% hits;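 active = inhibition above about 55%, limit read from the data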
* hit, by the source's call; x = not tested or not shown.

SMILES	GASC-1 inh	PfM18AAP inh	SMARCA2 act	beta cell repl	ALR H2O2 inh	Granule exo inh
CC(=O)Nc1cccc(NC(=O)CSc2nc(=O)n(CCN3CCOCC3)c3c2CCC3)c1	-1	x	0	0	97*	-1
Cc1csc(NC(=O)CSc2nnc(C)c(=O)n2N)n1	26	7	0	-3	99*	-3
COc1cc(/C=C2\C(=O)NN(c3ccc(C)cc3)C2=O)cc([N+](=O)[O-])c1O	41	-1	0	-1	99*	4
CN1CCN(C(=O)c2cc3c(=O)n4ccccc4nc3s2)CC1	13	29*	-2	2	x	4
O=C(O)c1c2c(nc3ccccc13)/C(=C/c1ccc(O)cc1)CCC2	12	5	-2	-3	100*	2
O=C(CCc1ccccc1)N/N=C/c1cccc(O)c1	-16	0	1	0	34	-1
CCN(CC)c1ccc(NC(=O)CCCCCN2C(=O)c3ccccc3C2=O)cc1	10	3	-8	-4	99*	8
CCCNC(=O)CS(=O)(=O)Cc1nc(-c2cccc(OC)c2)oc1C	12	4	0	1	98*	-3
O=C(CN1C(=O)NC(CCc2ccccc2)C1=O)NC1CC1 (configuration not stated)	4	12	2	-1	-16	1
O=C(O)/C=C/C(=O)Nc1ccc(O)cc1	-3	20	3	-3	98*	-4
Cc1cc(C)c(S(=O)(=O)Nc2ccc(O)cc2)cc1C	-8	-5	x	-2	99*	0
O=C(N/N=C/c1ccc(O)cc1)c1ccncc1	-12	5	-2	0	99*	1
O=C(Nc1ccc(N2CCOCC2)nc1)c1ccc(C(F)(F)F)cc1	x	-13	-7	0	-1	-4
O=C(Cn1c(C(F)(F)F)nc2ccccc21)c1ccc(F)cc1	0	5	-1	-3	92*	-4
O=C(NNC(=O)c1cccs1)c1cccc(F)c1	-7	0	0	0	-3	9
Cc1nn(-c2nc3ccccc3[nH]2)c(N)c1-c1ccccc1	4	10	3	-3	4	1
Oc1ccc(C2CNCc3sccc32)cc1O (configuration not stated)	x	x	-1	-8	98*	-4
CC(C)n1cnc2cc(NCc3ccco3)ccc21	1	-6	x	-3	84*	5
COc1cc(CNc2ccc(N3CCN(C(C)=O)CC3)cc2)ccc1OCc1ccc(F)cc1	-4	10	-1	x	99*	1
Cc1ccccc1CN(C)C(=O)COC(=O)CSc1ccc([N+](=O)[O-])cc1	33	x	-1	-5	99*	-5
S=C(NCc1ccco1)NCc1ccco1	x	x	-3	x	x	-1
CC(=O)c1cccc(NC(=O)CSC(=O)c2ccccc2)c1	0	3	-2	0	99*	12
Cc1cccc(Cl)c1NC(=O)NCCCN1CCOCC1	x	x	-2	x	x	x
CCN=C1NC(c2ccc(F)cc2)C(C(=O)OC)=C(C)N1Cc1ccccc1C(F)(F)F (configuration not stated)	x	x	-2	x	x	x
O=C(CSc1nc2ccccc2nc1N1CCCCC1)N1CCN(S(=O)(=O)c2ccccc2)CC1	x	x	-7	x	x	x
SMILES	GASC-1 inh	PfM18AAP inh	SMARCA2 act	beta cell repl	ALR H2O2 inh	Granule exo inh
COc1ccc(N2CCN(C(=O)Nc3ccccc3C)CC2)cc1	4	-6	1	5	54	3
CCC(C)(C)C1CCC(=NNC(=O)c2ccoc2C)CC1 (configuration not stated)	4	-11	11*	-2	-4	3
C/C=C/C(=O)N1CCC(C(=O)NC2CCCc3ccccc32)CC1 (configuration not stated)	x	x	-6	x	x	x
O=C(C1CCCN1S(=O)(=O)c1ccc(F)cc1)N1CCc2ccccc2C1 (configuration not stated)	x	x	-5	x	x	x
COC(=O)[C@]12C[C@H](CC(=O)NCc3ccc(OC)c(OC)c3)C(=O)N(Cc3ccc(Cl)cc3Cl)C1=C[C@H](C1CCCC1)O[C@@H]2C	x	x	-2	x	x	x
CCCOC(=S)N/C(=N\S(=O)(=O)c1ccccc1)c1ccccc1	-7	4	7.9*	-1	6	0
Cc1cccc(CCNC(=O)c2cc3ccccn3n2)c1	x	x	0	x	x	x
CCOC(=O)C1(Cc2ccccc2)CCCN(CCO)C1 (configuration not stated)	-3	-2	0	-1	0	54
C=CCCC1CN(Cc2ccc(OC)cc2)S(=O)(=O)c2c(F)cccc2O1 (configuration not stated)	x	x	-1	x	x	x
CC(=O)N1CCN(c2ncnc3sc(-c4ccccc4)cc23)CC1	-3	-4	3	-1	x	-1
C=CCN=C1NC(c2cccc(C(F)(F)F)c2)C(C(=O)OC)=C(C)N1Cc1ccccc1C(F)(F)F (configuration not stated)	x	x	-2	x	x	x
COCCCNC(=O)C[C@H]1C[C@@]2(C(=O)OC)C(=C[C@H](COCc3ccccc3)O[C@@H]2C)N(CCc2ccc(OC)c(OC)c2)C1=O	x	x	1	x	x	x
O=c1c2ccccc2nc(COc2ccccc2)n1/N=C/c1ccc(O)cc1O	9	-2	-3	-6	77*	2
CC(CNS(=O)(=O)c1ccc2c(c1)CC(=O)N2C)c1ccccc1 (configuration not stated)	-4	-18	4	-3	4	-3
NC(=O)SCC(=O)Nc1ccc(Cl)c(Cl)c1	-8	10	2	-4	98*	3
CC(=O)N1CCN(S(=O)(=O)c2cccc(C(=O)OCC(=O)N(Cc3ccccc3)C(C)(C)C)c2)CC1	-1	x	-2	1	1	-2
COc1ccc(N=Cc2c(O)n(-c3ccc(OC)cc3)c(=O)c3ccccc23)cc1	6	0	-2	1	-8	-1
CCCCCCCCN1C(=O)[C@@H](CC(=O)NCC23CC4CC(CC(C4)C2)C3)C[C@@]2(C(=O)OC)C1=C[C@H](COCc1ccccc1)O[C@@H]2C	x	x	-1	x	x	x
CCOc1cccc(/C=N/NC(=O)c2ccc3c(c2)OCCO3)c1O	-2	-3	-1	-6	90*	-2
CC1CC(C)CN(S(=O)(=O)c2cccc3cccnc23)C1 (configuration not stated)	5	x	0	3	92*	-4
CCCC[C@@H]1C(=O)N2N=Cc3ccccc3[C@H]2N2N=Cc3ccccc3[C@@H]12	x	x	1	x	x	x
